Screening data from PubChem BioAssay.
Shown are actives, neighbours in structure and some others; about 4.2% of the full set was active somewhere.
tim23-1 inh: tim23-1 yeast growth inhibition; S. cerevisiae tim23-1 growth, BacTiter-Glo luminescence, 24 h; inhibition, % at 20 µM; actives 1.3% (n = 330,000); AID 463212;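 active = growth inhibition of the mutant yeast at or above 50%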;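 note: temperature-sensitive mutant grown at 25 °C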
NLRP3 yeast inh: NALP3 inhibition in yeast; Yeast reconstituted NLRP3/ASC/caspase-1, beta-gal luminescence, 24 h; inhibition, % at 10 µM; actives 0.39% (n = 330,000); AID 2825;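 active = inhibition of 50% or more; inactive = inhibition below 50%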
NALP1 inh: inhibitors of NALP1 inflammasome in yeast | actives 0.61% (n = 280,000) | inhibition, % at 10 µM | S. cerevisiae NALP1/ASC/caspase-1 growth, X-gal OD620, 72 h; in the data active = inhibition mostly above about 24%, no sharp cut-off; inactive = mostly below about 32%
V-ATPase pHluor: regulators of yeast V-ATPase proton transport | S. cerevisiae, pHLuorin cytosolic pH fluorescence | response, % at 10 µM | actives 0.37% (n = 350,000) | AID 504577; in the data active = response mostly above about 7.3%, no sharp cut-off; inactive = mostly below about 5.4%; note: actives read high
tim10-1 inh: inhibits growth of tim10-1 mutant yeast; S. cerevisiae tim10-1 ts strain growth, BacTiter-Glo, 24 h; actives 2.2% (n = 330,000); inhibition, % at 20 µM;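 active = inhibition of at least 40%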;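 note: mutant grown at 25 °C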
TIM10 inh: TIM10 yeast growth inhibition. inhibition, % at 10 µM. S. cerevisiae TIM10 strain growth, BacTiter-Glo luminescence, 24 h. actives 1.4% (n = 330,000);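 active = inhibition of 40% or more at the single tested concentration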;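 note: wild-type TIM10 isogenic control strain grown at permissive 25 °C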
tim10-1 conf: tim10-1 yeast growth inhibition, confirmed. inhibition, % at 20 µM. S. cerevisiae tim10-1 ts strain growth, BacTiter-Glo, 24 h. shares compounds with tim10-1 inh. AID 463213. actives 56% (n = 7,400);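 active = inhibition of yeast growth at or above a set limit in either of two repeat tests at 20 µM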;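 note: tim10-1 mutant grown at permissive 25 °C to find synthetic lethal compounds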
Hits are given with their value; . = inactive; / = not tested or not shown.

SMILES	tim23-1 inh	NLRP3 yeast inh	NALP1 inh	V-ATPase pHluor	tim10-1 inh	TIM10 inh	tim10-1 conf
S=c1nc[nH]c2c1sc1nc(N3CCOCC3)c3c(c12)CCCC3	.	.	.	.	43.3	.	.
O=S(=O)(Nc1ccccc1O)c1ccc(-c2ccccc2)cc1	.	.	.	.	.	.	/
Cc1ccc(Cl)c(NC(=O)CSc2n[nH]c(=O)n2C2CC2)c1Cl	.	.	/	.	.	.	/
Cc1ccc([N+](=O)[O-])cc1NC(=O)CCSc1ccc(Cl)cc1	.	.	.	.	.	.	/
Cc1ccc(/C=c2/sc3nnc(-c4ccccc4Cl)n3c2=O)o1	.	.	.	.	45.1	.	38.0
CCCCOC(=O)c1ccc(O)cc1	.	.	.	.	.	.	/
CC(C)N(Cc1ccccc1)C(=O)COC(=O)c1ccc2c(c1)OCCO2	.	.	.	.	.	.	/
CN(C)c1ccc(NC(=S)NCC2CCCO2)cc1 (centres undefined)	.	.	.	.	.	.	/
Cc1cccc(C(=O)OCC(=O)NCCCc2ccccc2)c1O	.	.	.	.	.	.	/
O=C(Cn1c(=O)oc2cccnc21)Nc1ccc(C(F)(F)F)cc1	.	.	/	.	.	.	/
CCSc1ccc2c(c1)N(CCCN1CCN(C)CC1)c1ccccc1S2	.	.	/	.	42	.	31
CC(C)N(Cc1nc(-c2ccccc2)no1)C(=O)c1ccc2c(c1)OCO2	.	.	.	.	81	.	.
COc1ccc(NC(=O)CSCC(=O)Nc2sccc2C#N)cc1	.	.	/	.	.	.	/
CCOC(=O)C1CCN(C(=O)Cc2ccccc2OC)CC1	.	.	.	.	.	.	/
Cc1ccccc1NC(=O)Oc1cccc(OC(=O)c2ccccc2)c1	.	.	.	.	.	.	/
O=C(CNC(=O)c1ccccc1F)NCc1ccccn1	.	.	/	.	.	.	/
COc1ccc(-c2noc(C3CCCN(C(=O)CCc4ccccc4)C3)n2)cc1 (centres undefined)	.	.	.	.	41.9	.	32.8
CCOc1ccc(OCC)c(Nc2cc(C)nc3nc(C)nn23)c1	.	.	.	.	.	.	/
CCOC1(OCC)C(c2ccc(N)cc2)C(C#N)(C#N)C1(OCC)OCC (centres undefined)	.	.	.	.	41.9	.	.
CCOc1cc(/C=N\Nc2nc(Nc3ccccc3)nc(N3CCOCC3)n2)ccc1OC(=O)c1ccco1	.	.	.	.	42	.	.
COc1ccccc1NS(=O)(=O)c1cc(NC(=O)c2cccc(S(=O)(=O)N(C)C)c2)ccc1N1CCOCC1	.	.	/	.	.	.	/
COc1ccc(C(=O)NC(=S)N2CCNC(=O)C2)cc1Br	.	.	.	.	.	.	/
Cc1ccc(C)c(S(=O)(=O)N2CCN(C(=O)C3CCN(c4ncnc5sc(C)c(C)c45)CC3)CC2)c1	.	.	/	.	47	.	.
Cc1ccc(S(=O)(=O)N2CCN(C(=O)c3cc4c(s3)CCCC4)CC2)c(C)c1	.	.	/	.	.	.	/
O=C(N/N=C/c1ccccn1)c1cc(-c2ccc(Br)cc2)nc2ccccc12	.	.	.	.	43.8	.	.
SMILES	tim23-1 inh	NLRP3 yeast inh	NALP1 inh	V-ATPase pHluor	tim10-1 inh	TIM10 inh	tim10-1 conf
Cc1noc(C)c1COc1ccccc1C(=O)N(C)Cc1ccc(C(C)(C)C)cc1	.	.	/	.	42	.	.
OC(CNCC1CCCO1)Cn1c2ccc(Cl)cc2c2cc(Cl)ccc21 (centres undefined)	.	.	27.8	.	43.1	.	.
COc1ccc(-n2ncc3c(N4CCN(Cc5ccccc5)CC4)ncnc32)cc1	.	.	.	.	45.5	.	.
COc1ccc(Nc2ncnc3c2cnn3Cc2ccccc2)cc1	.	.	.	.	46.3	.	34.0
Cc1ccc(SCCNS(=O)(=O)c2ccc(F)cc2)cc1	.	.	/	.	41	.	.
O=C(c1ccco1)c1cn(CC(=O)N2CCCCC2)c2ccccc12	.	.	.	.	.	.	/
COc1ccc(C)cc1NC(=O)c1ccc2c(=O)n3c(nc2c1)CCCCC3	.	.	.	.	40.5	.	.
CN1CCN(CC(=O)Nc2c(C(=O)c3ccccc3)oc3ccccc23)CC1	.	.	.	.	.	.	/
CCN(CC)CCN1CCn2c3c(c4cc(C)ccc42)CCCC31 (centres undefined)	.	.	.	.	.	.	/
CCCCn1c(CN2CCN(c3ccccc3)CC2)nc2c1c(=O)n(C)c(=O)n2C	.	.	.	.	.	.	/
O=C1CCC(=O)N(O)CCCCCNC(=O)CCC(=O)N(O)CCCCNC(=O)CCC(=O)N(O)CCCCCN1	.	.	.	.	.	.	/
O=C(O)c1nccnc1C(=O)Nc1ccccc1N1CCOCC1	.	.	.	.	.	.	/
Cc1ccc(-c2cc(-c3ccccc3)[nH]c(=S)c2C#N)cc1	.	.	.	.	54.3	.	.
Cc1ccc(CN2CCCN(Cc3c(F)cccc3Cl)S2(=O)=O)cc1	.	.	.	.	.	.	/
N/C(=N\OC(=O)CCCc1ccccc1)c1cccc([N+](=O)[O-])c1	.	.	.	.	45.6	.	42.2
O=C(Nn1c(COc2ccccc2)nc2ccccc2c1=O)C(Cl)(Cl)Cl	.	.	.	.	40.0	.	32.5
CSc1ccc(CCNC(=O)c2cccc3c2C(=O)N(C2CCCCC2)C3)cc1	.	.	.	.	42	.	.
COC(=O)COc1ccc(-c2nccc(-c3ccccn3)n2)cc1	.	.	.	.	43	.	31
COc1ccc(N2CC(O)=C(c3nc(-c4ccc(Cl)cc4)cs3)C2=N)cc1	.	.	.	.	.	.	/
O=C(Cn1nc(Cl)nc1Cl)c1ccc(F)cc1	.	.	.	.	.	.	/
COc1ccc(C2C(C(=O)c3ccco3)=C(O)C(=O)N2CCN2CCOCC2)cc1 (centres undefined)	.	.	.	.	.	.	/
COc1ccc(-n2ccnc2CN2CCCC(CO)(Cc3cccc(OC)c3)C2)cc1 (centres undefined)	.	.	.	.	41.0	.	.
CCOc1cc(C(=O)NC(=S)Nc2cccnc2)cc(OCC)c1OCC	.	.	.	.	43.2	.	.
COc1ccc(OC)c(NC(=O)CSc2nc3n[nH]c(C)c3c(=N)n2-c2cccc(Cl)c2C)c1	.	.	.	.	43	.	.
Clc1ccccc1CN(Cc1ccccc1)c1ncnc2nc[nH]c12	.	.	/	.	41	.	.
Cc1ccc(-n2nnnc2SCC(=O)Nc2nc(-c3ccc(F)cc3)cs2)cc1C	.	.	.	.	.	.	/
